Screening data as filed in PubChem.
CFTR F508del cor: correctors of CFTR F508del function in bronchial epithelial cells; CFBE cells, YFP halide quenching; stimulated with forskolin plus potentiator P3; % fluorescence drop versus neutral controls; activity (quench increase), % at 7.58 µM; actives 0.36% (n = 350,000);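 active means mean added fluorescence quench of at least 8% versus neutral control, with both replicates also reaching 8%; inconclusive means only one of the mean or replicate conditions met; inactive means mean below 8% and not both replicates reaching 8%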;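 further: cells transiently co-express mutant CFTR-F508del with the halide-sensitive YFP; corrector assay measuring rescue of mutant channel to the surface after 24 h compound exposure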
Casp6 inh: blocks human caspase-6 cleavage activity | P55212 | purified caspase-6, Z-VEID-R110 cleavage fluorescence | inhibition, % at 12.5 µM | actives 0.53% (n = 350,000) | AID 686996;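 active means mean inhibition across replicates at least about 35%, with every replicate also reaching that limit, limit read from the data; inconclusive means only one of the two criteria met; inactive means neither criterion met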;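 further: 0% = median of neutral control wells and 100% = no fluorescence left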
Target sequence (P55212 24-179 limits assumed): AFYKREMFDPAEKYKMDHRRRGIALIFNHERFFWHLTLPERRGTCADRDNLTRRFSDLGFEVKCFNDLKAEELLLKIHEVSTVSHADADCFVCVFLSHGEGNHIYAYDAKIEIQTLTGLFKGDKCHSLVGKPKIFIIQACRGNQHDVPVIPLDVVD
Target sequence (P55212 194-293 limits assumed): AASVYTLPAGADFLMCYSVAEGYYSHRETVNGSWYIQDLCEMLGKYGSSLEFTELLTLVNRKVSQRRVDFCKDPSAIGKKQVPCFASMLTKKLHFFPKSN
PglD inh: blocks C. jejuni PglD acetyltransferase activity. purified PglD enzyme, DTNB colorimetric CoA detection. inhibition, % at 12.5 µM. actives 0.098% (n = 360,000). AID 602405; in the data active means inhibition above about 16%, passing the limit was not always enough; inconclusive means no clear call, values can overlap the other calls
NSD2 HMT inh: NSD2 (human) methyltransferase inhibition; O96028; actives 0.54% (n = 310,000); inhibition, % at 12.5 µM; NSD2 peptide methylation, AlphaScreen, 120 min; AID 743445; in the data active means inhibition above about 50%
ALR inh: inhibitors of human sulfhydryl oxidase ALR. P55789. purified ALR, DTT oxidation, H2O2 HRP-luminol luminescence. inhibition, % (no concentration beside the values). actives 3.8% (n = 290,000). AID 485317;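 active means mean replicate inhibition above about 79%, with every replicate also reaching it, limit read from the data; inconclusive means only one of the two criteria met; inactive means mean below limit and not every replicate reaching it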
Target sequence (P55789 whole entry, looked up): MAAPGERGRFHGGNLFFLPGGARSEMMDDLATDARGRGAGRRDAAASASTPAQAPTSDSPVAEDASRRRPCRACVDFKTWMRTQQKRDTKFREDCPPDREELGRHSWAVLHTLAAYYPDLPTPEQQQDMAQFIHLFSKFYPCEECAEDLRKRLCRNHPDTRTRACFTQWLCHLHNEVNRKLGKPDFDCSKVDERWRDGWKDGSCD
HIV Env fusion: HIV envelope-mediated fusion inhibition. HeLa-JRFL Env/CEM21 cell fusion, luciferase. inhibition, % at 12.3 µM. actives 1.1% (n = 360,000);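 active means mean replicate inhibition score of at least 50 and every replicate individually at or above 50; inconclusive means only one of the two criteria met; inactive means mean below 50 and not all replicates reaching 50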;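 further: 0% = plate neutral controls and 100% = maraviroc near 300 nM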
Numbers without * were called inactive; ? = inconclusive; / = no result shown; [ ] = another dose, or the depositor's remark. Shown are actives, neighbours in structure and some others; about 4.1% of the full set was active somewhere.

SMILES	CFTR F508del cor	Casp6 inh	PglD inh	NSD2 HMT inh	ALR inh	HIV Env fusion
CCCCOP(=O)(c1ccc(N(C)C)cc1)C(O)c1ccc(C(C)C)cc1 (stereo not given)	0	5	1	5	6	52
O=C1c2c(O)cc(O)cc2O[C@@]12c1c(cc(O)c3c1O[C@H](c1ccc(O)cc1)[C@@H](O)C3)O[C@@H]2c1ccc(O)cc1	-3	/	4	/	99*	-17
CN(C)C(=O)c1cccc(-c2ccccc2[C@H]2[C@H](C#N)N(C(=O)C3CCCC3)[C@H]2CO)c1	-2	0	/	/	/	/
N#C/C(=C\c1cccnc1)C(=O)Nc1ccc(C(=O)O)cc1	-4	10	/	-2	54	3
CCc1nc(SCC(=O)Nc2nc3c(s2)CCCC3)c2ccccc2n1	/	/	0	3	99*	-43
O=[N+]([O-])c1cc2ccccc2c(O)c1O	/	41*	4	46	/	-2
COc1ccc(S(=O)(=O)N(C)C)cc1NCC(=O)Nc1ccc(C)c(F)c1	/	/	/	3	/	/
C[C@@H]1CN([C@@H](C)CO)C(=O)Cc2cc(NC(=O)Nc3ccc4c(c3)OCO4)ccc2O[C@@H]1CN(C)Cc1ccc(C(=O)Nc2ccccc2N)cc1	-5	1	/	/	/	/
CCCCNC(=O)CS(=O)Cc1nc(-c2cccc(C)c2)oc1C (stereo not given)	-1	0	-3	/	99*	-1
C=CCNC(=O)/C(C#N)=C\c1cc(Cl)c(OCC)c(OC)c1	/	/	5	0	98*	19
O=C1[C@H](Cc2ccccc2)NCCCC[C@H](c2ccco2)N1Cc1ccccc1	0	3	-2	/	/	74*
Cc1cc(NC(=S)NC(=O)C2CCCC2)ccc1Br	/	/	/	-4	/	/
C[C@@H]1CCCCO[C@H](CN(C)C(=O)Nc2ccccc2)[C@@H](C)CN([C@H](C)CO)C(=O)c2cc(NC(=O)c3ccccc3)ccc2O1	1	0	2	/	/	-12[16.7 µM]
COc1cc(NC(=O)CSc2nncn2C)c(C)cc1[N+](=O)[O-]	2	-2	-4	1	-7	-19
Cc1oc(-c2ccc(Cl)cc2)nc1CS(=O)CC(=O)NC1CCCCCC1 (stereo not given)	-1	4	9	20	-8	11
CCN1CCN(C2=C(NS(=O)(=O)c3ccc(NC(C)=O)cc3)C(=O)c3ccccc3C2=O)CC1	-1	48*	-4	26	-20	8
CN1[C@H](C(=O)NC2CCCCC2)[C@@H](CO)[C@@H]2Cn3c(ccc(-c4cccc(F)c4)c3=O)[C@@H]21	2	0	1	/	/	/
O=C(O)CCc1ccc(-c2ccccc2)n1NC(=O)c1cccs1	0	1	/	3	15	26
CCCC#Cc1ccc2c(c1)O[C@H](CN(C)C(=O)COC)[C@@H](C)CN([C@H](C)CO)S2(=O)=O	-3	-1	-2	/	/	2[16.7 µM]
COc1cccc(S(=O)(=O)N(C)C[C@@H]2Oc3cc(C4=CCCC4)ccc3S(=O)(=O)N([C@@H](C)CO)C[C@H]2C)c1	9.3*	-1	-2	/	/	25[16.7 µM]
c1ccc(-c2nc(-n3ccnc3)nc(-n3ccnc3)n2)cc1	/	/	/	0	10	-123
Oc1ccc(-c2cn3c(n2)SCC3)cc1	/	/	4	1	65	/
Cc1c(O)ccc(NS(=O)(=O)c2ccccc2)c1C	/	0	/	-2	99*	10
C[C@H](CO)N1C[C@H](C)[C@H](CN(C)C(=O)C2CCCCC2)Oc2ncc(C#CC3CCCC3)cc2C1=O	-2	-3	1	/	/	8[16.7 µM]
Cc1cc(C(=O)CSc2nn3c(=O)c(C(C)(C)C)nnc3s2)c(C)n1C	-1	7	/	/	92*	-14
SMILES	CFTR F508del cor	Casp6 inh	PglD inh	NSD2 HMT inh	ALR inh	HIV Env fusion
CN(C)CC(=O)N[C@H]1CC[C@@H](CC(=O)NCc2ccccc2F)O[C@@H]1CO	-1	0	2	/	/	2[16.7 µM]
O=C(c1ccco1)c1coc2c1cc(O)c1ccccc12	0	47*	4	13	-56	-88
O=C(O)c1cccc(-n2cccc2/C=C2\SC(=O)N(Cc3ccccc3F)C2=O)c1	/	86*	/	10	20	-9
CN1C(=O)c2cc(NC(=O)Cc3cccs3)ccc2OC[C@H]2O[C@H](CC(=O)N[C@H]3CCN(Cc4ccccc4)C3)CC[C@@H]21	/	-8	3	/	/	3[16.7 µM]
O=C(O)CSc1c[nH]c2ccccc12	/	/	-7	-5	98*	-3
COc1ccc(C2=NOC(Cn3nc(C(=O)NCc4cccc(Br)c4)cc3-c3ccccc3)C2)cc1 (stereo not given)	1	-2	-2	/	3	85*
O=C(c1cc(S(=O)(=O)N2CCCCC2)ccc1F)N1CCCCC1	3	0	1	0	83*	/
Cc1cc(C)nc(Nc2n[nH]c(-c3ccc(N)cc3)n2)n1	/	/	-1	-1	99*	-113
O=C(NCC(c1cccnc1)N1CCN(c2ccc(F)cc2)CC1)C1CCCCC1 (stereo not given)	/	/	-11	0	98*	/
Cc1cccc(N2CCN(C(=O)c3cn(C)c(=O)c4c3c3ccccc3n4C)CC2)c1C	1	6	-3	-4	88*	/
CCC(=O)Nc1cc(-c2nn(C)c(=O)c3ccccc23)ccc1OC	/	/	6	0	1	-8
COc1ccc(-c2cnc3c(c2)C(=O)N([C@@H](C)CO)C[C@H](C)[C@@H](CN(C)Cc2ccc(C(=O)O)cc2)O3)cc1	-1	0	0	/	/	1[16.7 µM]
Cc1ccc(/C=N/NC(=O)c2c(-c3ccccc3)noc2C)o1	/	3	/	1	-15	21
O=C(CN1CCCC1)N1c2ccccc2Sc2ccc(C(F)(F)F)cc21	/	/	-4	4	15	/
Cc1ccc(S(=O)(=O)N(C)C[C@@H]2Oc3ccc(NC(=O)Nc4cccc5ccccc45)cc3CC(=O)N([C@@H](C)CO)C[C@@H]2C)cc1	-1	-2	-2	/	/	56*[16.7 µM]
COc1ccc(NCc2nc3ccccc3n2C)cc1	-2	1	-9	3	98*	-52
COc1ccc(-c2nc(-c3ccccn3)no2)cc1	2	-1	/	-5	0	62*
Cc1cc[n+](C2=C([O-])c3ccccc3C(=O)/C2=N\S(=O)(=O)c2cccs2)cc1C	/	5	-2	12	-18	-8
CS(=O)(=O)Nc1ccc2c(c1)[C@@H]1C[C@@H](CC(=O)N3CCc4ccccc4C3)O[C@H](CO)[C@@H]1O2	-4	2	1	/	/	63*[16.7 µM]
CC1=CCC2C(=O)N(c3ccc4ccccc4n3)C(=O)C2C1 (stereo not given)	/	/	-3	0	-9	/
O=C(C[C@@H]1CC[C@@H]2[C@H](COC[C@@H](O)CN2S(=O)(=O)c2ccccc2)O1)NCc1ccc(-c2ccccc2)cc1	0	-7	0	/	/	-18[16.7 µM]
